Laboratory results as given in PubChem BioAssay.
Inconclusive results are not listed. Active and inactive are the calls of the source.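 How the source made its calls, unless noted: active means viability at or below 27.92% in each of two runs, the all-compound median minus 4 SD; inconclusive means no clear call, values can overlap the other calls; inactive means the rest.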

Columns and labels:
[1] = reducers of endogenous Her2 protein level, primary screen, SKBR3 breast tumor cells, AlphaScreen, ATP viability (AID 461;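 active means Her2 level under about 52% in both replicate screens, with viability over 70% of control, limit read from the data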;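 on Her2 level: lower value means less Her2 protein in the cells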;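 on viability: percent of carrier control wells set as 100% viability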); details: 18-24 h, measured here: SKBR3 viability, ATP luminescence, at 10 µM
[2] = target: Receptor tyrosine-protein kinase erbB-2 (Homo sapiens) (UniProt P04626); experiment: as above; details: 18-24 h, at 10 µM, stronger effect = lower value
Chain of Receptor tyrosine-protein kinase erbB-2 (Homo sapiens) (P04626 whole entry, looked up): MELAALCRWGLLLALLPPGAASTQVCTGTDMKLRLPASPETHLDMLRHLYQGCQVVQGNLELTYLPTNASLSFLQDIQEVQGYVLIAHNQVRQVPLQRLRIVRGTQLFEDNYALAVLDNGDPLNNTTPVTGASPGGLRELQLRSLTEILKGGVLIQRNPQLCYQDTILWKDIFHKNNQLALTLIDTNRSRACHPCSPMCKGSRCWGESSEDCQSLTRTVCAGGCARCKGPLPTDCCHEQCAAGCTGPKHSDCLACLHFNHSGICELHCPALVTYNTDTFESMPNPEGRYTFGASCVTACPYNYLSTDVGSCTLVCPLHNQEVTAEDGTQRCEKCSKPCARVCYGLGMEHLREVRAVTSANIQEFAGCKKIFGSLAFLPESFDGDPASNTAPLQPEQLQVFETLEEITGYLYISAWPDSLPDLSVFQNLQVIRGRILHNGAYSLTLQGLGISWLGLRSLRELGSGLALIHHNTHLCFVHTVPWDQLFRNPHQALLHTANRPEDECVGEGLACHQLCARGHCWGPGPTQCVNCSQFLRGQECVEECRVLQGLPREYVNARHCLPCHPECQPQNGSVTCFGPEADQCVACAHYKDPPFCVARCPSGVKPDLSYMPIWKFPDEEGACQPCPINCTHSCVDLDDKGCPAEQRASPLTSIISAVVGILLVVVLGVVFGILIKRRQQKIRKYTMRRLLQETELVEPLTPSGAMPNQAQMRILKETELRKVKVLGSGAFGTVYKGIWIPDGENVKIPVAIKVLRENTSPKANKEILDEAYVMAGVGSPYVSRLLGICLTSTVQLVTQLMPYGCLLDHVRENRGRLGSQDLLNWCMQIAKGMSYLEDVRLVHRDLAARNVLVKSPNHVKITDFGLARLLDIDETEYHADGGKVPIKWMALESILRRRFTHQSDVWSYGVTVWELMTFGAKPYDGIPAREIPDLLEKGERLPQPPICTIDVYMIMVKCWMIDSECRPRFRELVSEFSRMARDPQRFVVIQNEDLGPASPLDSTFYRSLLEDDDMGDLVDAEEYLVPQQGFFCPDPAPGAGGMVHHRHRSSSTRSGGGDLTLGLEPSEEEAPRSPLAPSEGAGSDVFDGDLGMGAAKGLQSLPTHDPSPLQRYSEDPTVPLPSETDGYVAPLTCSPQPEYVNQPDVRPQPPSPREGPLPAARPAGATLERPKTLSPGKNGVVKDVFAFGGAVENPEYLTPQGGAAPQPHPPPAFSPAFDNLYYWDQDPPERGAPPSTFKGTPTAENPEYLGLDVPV

[3] = SK-BR-3 cell growth inhibitors, pilot screen, 24 h, human (AID 572;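 active means viability at or below 10% of carrier control in both of two separate runs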;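 further: compound exposure lasted between 18 and 24 h rather than exactly 24 h; 100% = carrier-treated control wells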); details: SK-BR-3 viability, CellTiter-Glo luminescence, at 10 µM, stronger effect = lower value
[4] = HUVEC growth inhibition – cell-based, human, primary screen (AID 575;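 active means viability at or below 30% in both replicate assays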;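 further: 100% = median of untreated cell wells with 0.1% DMSO on each plate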); details: HUVEC proliferation, CellTiter-Glo luminescence, 72 h; at 10 µM; stronger effect = lower value
[5] = growth inhibitors of H69AR lung tumor, primary screen, human, duplicate replicates (AID 580;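 active means viability at or under a set limit in both replicates, limit being median viability minus 3 SD, cut at about 48% in these data, passing the limit was not always enough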;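 further: 100% = mean luminescence of untreated wells and 0% = no signal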); details: H69AR lung tumor cells viability, ATP luminescence, 72 h; at 10 µM; stronger effect = lower value
[6] = reversal of MRP1-mediated doxorubicin resistance, pilot screen, H69AR cells, doxorubicin co-treatment (AID 601;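 active means viability loss from added drug above about 55%, and viability with drug at most 40%, in both replicates, limit read from the data, passing the limit was not always enough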); details: CellTiter-Glo, 72 h, at 10 µM; for differential viability (reversal): stronger effect = higher value
[7] = 384-well plate pilot, post-Golgi transport modulator project, inhibition of yeast transport mutant growth (AID 636; in the data active means inhibition above about 31%); details: absorbance 615 nm, about 18 h, stronger effect = higher value
[8] = growth suppression of yeast trafficking mutant, preliminary HTS, modulators of trafficking downstream of Golgi apparatus project, 1536-format plate, OD 615 nm (AID 637; in the data active means inhibition above about 30%); details: yeast transport mutant growth, absorbance 615 nm, 18 h; stronger effect = higher value
[9] = OD615 S. cerevisiae growth inhibition, permissive medium, pilot counter-assay, permissive growth control for S. cerevisiae lifespan shortening project (AID 705;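 active means growth inhibition above 25% in both replicates, a cutoff set 3 SD above the mean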); details: OD615, 24 h, at 10 µM, stronger effect = higher value
[10] = Restrictive medium S. cerevisiae growth inhibition, OD615, pilot screen of yeast lifespan reduction project, restrictive growth control (AID 706;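 active means growth inhibition above a set limit, 3 SD over mean compound inhibition, in both replicates, cut at about 43% in these data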;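 further: modified DeaD lifespan yeast strain shifted to restrictive glucose medium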); details: OD615, 48 h, at 10 µM, stronger effect = higher value
[11] = viability gain of MRP-1-high H69AR cells under doxorubicin, pilot screen, MRP-1 activator project, CellTiter-Glo, duplicate (AID 807;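 active means viability increase at or above a cutoff of the median across tested compounds plus 3 SD, cut at about 8.5% in these data, passing the limit was not always enough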;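 further: compound pretreatment 18-22 h then 72 h combined with doxorubicin; 0% = doxorubicin alone and 100% = vehicle without doxorubicin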); details: H69AR viability with doxorubicin, CellTiter-Glo luminescence; at 10 µM; stronger effect = higher value
[12] = growth suppression of beta-catenin knockout HCT116, pilot screen, human colon tumor cells (AID 823;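 active means cell viability at or below a set limit in both duplicate runs, the limit being the all-compound median minus 4 SD, cut at about 23% in these data, passing the limit was not always enough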;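 further: 0% = wells killed by 20 µM Hyamine and 100% = untreated DMSO cell wells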); details: CellTiter-Glo, 60 h, at 10 µM, stronger effect = lower value
[13] = growth suppression of PTEN-deleted HCT116, pilot screen, cell-based, HCT116 clonal line, CellTiter-Glo (AID 824); details: 60 h, at 10 µM, stronger effect = lower value;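 further: 0% = 20 µM Hyamine control and 100% = vehicle cell control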
[14] = inhibitors of the yeast RAM network, pilot screen, dse1pr::URA3 reporter, 5-FOA selection (AID 869;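 active means inhibition over a set limit, the all-compound mean plus 3 SD, in both replicate runs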;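 further: 0% = DMSO wells with no growth and 100% = 10 µM 1-NA-PP1 with full growth; RAM network block rescues cells from 5-FOA so hits raise OD615 growth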); details: S. cerevisiae dse1pr::URA3 5-FOA growth, OD615, 2 d; at 10 µM; stronger effect = higher value; strain carries analog-sensitive mutant Cbk1 kinase
[15] = RAM signaling pathway blockade in yeast – S. cerevisiae, Pdr1DBD-CYC8 efflux-inhibited sensitized strain, primary screen (AID 1298;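 active means RAM network inhibition above 8.4% in each of two replicates, 3 SD over the compound average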;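 further: 0% = DMSO untreated cells without growth and 100% = 10 µM 1-NA-PP1 full growth; higher means more yeast growth rescued from 5-FOA killing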); details: S. cerevisiae cbk1-as DSE1-URA3 strain, 5-FOA growth OD615, 2 d; at 50 µM; stronger effect = higher value
[16] = H69AR cells + 2 uM doxorubicin, measured here: viability with 2 uM doxorubicin, stronger effect = lower value
[17] = H69AR cells, compound alone cytotoxicity

CC(C)OC(=O)c1ccc(OC(=O)c2cccnc2)cc1
94.6%: viability [6, 16]
91.5%: viability [1]
106%: viability [6, 17]
inactive: Her2 level [2] 100% | viability [3] 91.5% | viability [4] 102% | viability [5] 106% | differential viability (reversal) ([6]; H69AR cells + 2 uM doxorubicin) 11.3% | inhibition [7] 3.65% | inhibition [8] -3.44% | growth inhibition [9] 2.51% | growth inhibition [10] 12.6% | viability increase [11] -2.98% | viability [12] 92.9% | viability [13] 91.3% | inhibition [14] 2.02% | RAM network inhibition [15] 2.34%

CC1Cc2nc(SCC(=O)Nc3ccc4c(c3)OCO4)n(-c3ccc(F)cc3)c(=O)c2S1 (stereo not given)
89.2%: viability [6, 17]
inactive: Her2 level [2] 98% | viability [3] 90.5% | viability [4] 79.2% | viability [5] 89.2% | differential viability (reversal) ([6]; H69AR cells + 2 uM doxorubicin) 2.12% | inhibition [7] -5.87% | inhibition [8] 9.33% | growth inhibition [9] -7.17% | growth inhibition [10] 5.03% | viability increase [11] -2.53% | viability [12] 93.6% | viability [13] 86.7% | inhibition [14] 2% | RAM network inhibition [15] 6.73%
90.5%: viability [1]
87.1%: viability [6, 16]

Cc1c(C(=O)OCc2ccccc2)[nH]c2c1C(=O)CC(c1ccco1)C2 (stereo not given)
8.71%: viability [6, 16]
6.48%: viability [6, 17]
active: Her2 level [2] 40.5% | viability [4] 7.06% | viability [5] 6.48% | viability [12] 16.3% | viability [13] 18.2%
86.5%: viability [1]
inactive: viability [3] 86.5% | differential viability (reversal) ([6]; H69AR cells + 2 uM doxorubicin) -2.23% | inhibition [7] 4.87% | inhibition [8] -0.5% | growth inhibition [9] -15.1% | growth inhibition [10] -7.56% | viability increase [11] -4.85% | inhibition [14] 1.69% | RAM network inhibition [15] 1%

COCCCNC(=O)CSc1ccc(Cl)cc1
95.3%: viability [6, 17]
inactive: Her2 level [2] 85% | viability [3] 94.5% | viability [4] 81.8% | viability [5] 95.3% | differential viability (reversal) ([6]; H69AR cells + 2 uM doxorubicin) 3.39% | inhibition [7] 0% | inhibition [8] -2.67% | growth inhibition [9] 1.36% | growth inhibition [10] -6.93% | viability increase [11] -1.7% | viability [12] 106% | viability [13] 97.8% | inhibition [14] 2.25% | RAM network inhibition [15] 2.53%
91.9%: viability [6, 16]
94.5%: viability [1]

COc1ccccc1CNC(=O)CCn1c(=O)[nH]c2ccsc2c1=O
97.5%: viability [1]
88.9%: viability [6, 16]
93.9%: viability [6, 17]
inactive: Her2 level [2] 102% | viability [3] 97.5% | viability [4] 114% | viability [5] 93.9% | differential viability (reversal) ([6]; H69AR cells + 2 uM doxorubicin) 4.96% | inhibition [7] -7.97% | inhibition [8] 2.17% | growth inhibition [9] -21% | growth inhibition [10] -14.4% | viability increase [11] -0.23% | viability [12] 101% | viability [13] 99.4% | inhibition [14] 1.01% | RAM network inhibition [15] 4.41%

CCCc1cc(C(=O)Nc2ccccc2SC)no1
81.1%: viability [6, 17]
84.4%: viability [6, 16]
86%: viability [1]
inactive: Her2 level [2] 90.5% | viability [3] 86% | viability [4] 104% | viability [5] 81.1% | differential viability (reversal) ([6]; H69AR cells + 2 uM doxorubicin) -3.34% | inhibition [7] 0.9% | inhibition [8] 5.67% | growth inhibition [9] -11.4% | growth inhibition [10] -21.2% | viability increase [11] -3.07% | viability [12] 100% | viability [13] 93.4% | inhibition [14] 0.2% | RAM network inhibition [15] 1.56%

CN(C)CCCN1C(=O)CSC1c1ccccc1 (stereo not given)
inactive: Her2 level [2] 99% | viability [3] 100% | viability [4] 91.6% | viability [5] 94.4% | differential viability (reversal) ([6]; H69AR cells + 2 uM doxorubicin) 4.35% | inhibition [7] -4.67% | inhibition [8] -1.83% | growth inhibition [9] -2.19% | growth inhibition [10] -1.53% | viability increase [11] -0.9% | viability [12] 104% | viability [13] 101% | inhibition [14] 1.47% | RAM network inhibition [15] 0.73%
90.1%: viability [6, 16]
94.4%: viability [6, 17]
100%: viability [1]

CC1=C(C)CC2C(=O)N(c3cccc4ccccc34)C(=O)C2C1 (stereo not given)
85.7%: viability [6, 17]
inactive: Her2 level [2] 114% | viability [3] 104% | viability [4] 80.1% | viability [5] 85.7% | differential viability (reversal) ([6]; H69AR cells + 2 uM doxorubicin) 2.52% | inhibition [7] -6.53% | inhibition [8] -11.3% | viability increase [11] -0.78% | viability [12] 100% | viability [13] 96.5% | inhibition [14] 0.295% | RAM network inhibition [15] 2.23%
active: growth inhibition [9] 75.2% | growth inhibition [10] 67.6%
104%: viability [1]
83.2%: viability [6, 16]

Cc1c(NC(=O)c2ccc(Br)o2)c(=O)n(-c2ccccc2)n1C
86.1%: viability [6, 16]
inactive: Her2 level [2] 96% | viability [3] 91% | viability [4] 89.2% | viability [5] 91.2% | differential viability (reversal) ([6]; H69AR cells + 2 uM doxorubicin) 5.07% | inhibition [7] -5.06% | inhibition [8] -1.67% | growth inhibition [9] -11.6% | growth inhibition [10] -4.15% | viability increase [11] 0.9% | viability [12] 97.7% | viability [13] 103% | inhibition [14] 1.59% | RAM network inhibition [15] 2.23%
91.2%: viability [6, 17]
91%: viability [1]

CC1CCc2nn(CC(=O)NCCCN3CCOCC3)cc2C1 (stereo not given)
99.5%: viability [1]
88.1%: viability [6, 16]
inactive: Her2 level [2] 102% | viability [3] 99.5% | viability [4] 85.6% | viability [5] 90.5% | differential viability (reversal) ([6]; H69AR cells + 2 uM doxorubicin) 2.46% | inhibition [7] -3.97% | inhibition [8] -0.83% | growth inhibition [9] 7.55% | growth inhibition [10] 6.69% | viability increase [11] -1.14% | viability [12] 104% | viability [13] 95% | inhibition [14] 3.4% | RAM network inhibition [15] 1.33%
90.5%: viability [6, 17]
